# Results taken from the supplement of paper PMC13380429.
# How the values were obtained:
# [1] = system: Vero E6 infected with SARS-CoV-2; assay: morphology score (similarity to uninfected cells); higher = more like uninfected cells; conditions: 24 h
# [2] = system: Vero E6 infected with SARS-CoV-2; assay: SARS-CoV-2 infection rate relative to infected DMSO; higher = more infection, active = 60 or less; conditions: 24 h
smiles,measurement,setting,value
CCC(=O)N1CCN(c2ccc(-n3c(=O)ccc4cnc5ccc(-c6cnc7ccccc7c6)cc5c43)cc2C(F)(F)F)CC1 [torin-1] (10 µM),morphology score,[1],-0.0739
same,SARS-CoV-2 infection rate,[2],107% (inactive)
CC(=O)Nc1ccccc1 [acetanilide] (10 µM),morphology score,[1],0.174
same,SARS-CoV-2 infection rate,[2],102% (inactive)
Cc1noc(C)c1-c1cc(O)cc([C@@H](O)c2ccccc2)c1 (10 µM),morphology score,[1],0.154
same,SARS-CoV-2 infection rate,[2],104% (inactive)
CCN(CC)CCOc1ccc(C(O)(Cc2ccc(Cl)cc2)c2ccc(C)cc2)cc1 (configuration not stated) [Triparanol] (0.833333 µM),morphology score,[1],0.0848
same,SARS-CoV-2 infection rate,[2],77.5% (inactive)
O=C([O-])CN1CCN(CC(=O)[O-])CCN([C@H](CO)[C@H](O)CO)CCN(CC(=O)[O-])CC1.[Gd+3] (racemic) [gadobutrol] (10 µM),morphology score,[1],-0.0306
same,SARS-CoV-2 infection rate,[2],109% (inactive)
Cc1c(Cc2ccc3ccccc3n2)c2cc(F)ccc2n1CC(=O)O (10 µM),morphology score,[1],0.0108
same,SARS-CoV-2 infection rate,[2],102% (inactive)
CN[C@@H](C)CCC=C(C)C [isometheptene-mucate] (10 µM),morphology score,[1],-0.0576
same,SARS-CoV-2 infection rate,[2],109% (inactive)
CC1CCN(CCCC(=O)c2ccc(F)cc2)CC1 [melperone] (10 µM),morphology score,[1],0.389
same,SARS-CoV-2 infection rate,[2],80.5% (inactive)
O=C(Nc1cc(C(F)(F)F)cc(C(F)(F)F)c1)c1cc(Cl)ccc1O [IKK-2-inhibitor-V] (10 µM),morphology score,[1],-0.2
same,SARS-CoV-2 infection rate,[2],104% (inactive)
Cc1ccc(C23CNCC2C3)cc1 (configuration not stated) [bicifadine] (10 µM),morphology score,[1],0.0287
same,SARS-CoV-2 infection rate,[2],107% (inactive)
Cc1cc2c(OCC(CNC(C)(C)C)OC(=O)c3ccccc3)cccc2[nH]1 (configuration not stated) [bopindolol] (10 µM),morphology score,[1],0.12
same,SARS-CoV-2 infection rate,[2],110% (inactive)
